The source made the active and inactive calls. Unless noted, how the calls were made is not given here.
Key:
[1] = test system: XIP peptide (Xip251-270) binding; assay: XIP fragment 251-270 binding compounds – biochemical, small-molecule microarray, fluorescence 635/667 nm, 0.1 µg/mL protein, primary screen (AID 1182); settings: fluorescent protein binding, 635 nm, higher = more signal, called active from +8 up or from −8 down
XIP peptide (Xip251-270) = assay: compounds binding XIP fragment 251-270 – biochemical, small-molecule microarray, fluorescence 635/667 nm, 0.5 µg/mL protein, primary screen (AID 1183); settings: fluorescence 635 nm, higher = more signal
[2] = blood-stage malaria parasite viability loss – strain 3D7, DAPI fluorescence, 100 nL, primary screen (AID 1184);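 further: parasites grown inside human red blood cells in medium with human serum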; settings: P. falciparum 3D7 growth, 3 d, higher = more signal
[3] = target: Homeobox protein Hox-A13 (Mus musculus) (UniProt Q62424); assay: disruptors of Hoxa13 oligonucleotide interaction – biochemical, fluorescence polarization, labeled oligonucleotide, primary screen (AID 1185); settings: Hoxa13:DNA binding, 15 min, higher = more signal, called active from +8 up or from −8 down
[4] = blockers of DNA damage checkpoint Chk1 activation – imaging, HeLa, hydroxyurea, phospho-Chk1 antibody, percent positive cells, primary screen (AID 1186); settings: hydroxyurea-induced phospho-Chk1 immunofluorescence imaging, higher = more signal
[5] = blockers of DNA damage checkpoint Chk1 activation – imaging, HeLa, hydroxyurea, phospho-Chk1 nuclear intensity, primary screen (AID 1187); settings: hydroxyurea-induced phospho-Chk1 immunofluorescence imaging, higher = more signal

Homeobox protein Hox-A13 (Mus musculus), sequence (Q62424 whole entry, looked up): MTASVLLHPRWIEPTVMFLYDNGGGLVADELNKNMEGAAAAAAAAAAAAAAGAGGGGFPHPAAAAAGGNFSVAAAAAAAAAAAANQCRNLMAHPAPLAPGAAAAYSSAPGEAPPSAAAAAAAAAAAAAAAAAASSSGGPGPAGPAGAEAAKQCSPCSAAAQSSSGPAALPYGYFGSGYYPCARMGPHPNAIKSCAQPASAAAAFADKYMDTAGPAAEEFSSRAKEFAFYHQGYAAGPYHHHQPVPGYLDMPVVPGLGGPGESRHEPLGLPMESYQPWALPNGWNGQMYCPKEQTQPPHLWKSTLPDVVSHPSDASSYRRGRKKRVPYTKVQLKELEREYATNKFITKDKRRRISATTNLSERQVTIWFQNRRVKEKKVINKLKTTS

COC(=O)[C@@]1(Cc2ccc(F)cc2)[C@@H]2C(=CC(=O)[C@H]2CC(=O)C(=O)N(C)C)CN1C(=O)c1ccccc1
composite z-score [1]: 0.0142 (inactive) | composite z-score (XIP peptide (Xip251-270)): 0.472 | z-score [2]: -1.35 | z-score [3]: -2.5 (inactive) | z-score [4]: -0.0509 (inactive) | z-score [5]: -0.914 (inactive)

NCCCCCNC(=O)[C@@H]1C[C@@H]2C(=O)N3CCC[C@H]3C(=O)N2[C@@H]1c1cccc(OCCO)c1
composite z-score [1]: 0.536 (inactive) | composite z-score (XIP peptide (Xip251-270)): -0.0496 | z-score [2]: 0.398 | z-score [3]: -3.71 (inactive) | z-score [4]: 0.0592 (inactive) | z-score [5]: 0.182 (inactive)

CC(C)c1ccc(NN2C(C(O)c3ccc4c(c3)OCO4)C=CC3C(=O)N(c4ccccc4)C(=O)C32)cc1 (centres undefined)
composite z-score [1]: 0.803 (inactive) | composite z-score (XIP peptide (Xip251-270)): 0.665 | z-score [2]: -0.121 | z-score [3]: -1.45 (inactive) | z-score [4]: -0.575 (inactive) | z-score [5]: -0.575 (inactive)

C/C=C\[C@@H](NCc1ccccc1Br)[C@@H](O)Cc1ccccc1
composite z-score [1]: -0.0971 (inactive) | composite z-score (XIP peptide (Xip251-270)): 0.0819 | z-score [2]: -1.64 | z-score [3]: -1.47 (inactive) | z-score [4]: 0.0731 (inactive) | z-score [5]: 0.35 (inactive)

O=C1c2ccccc2[C@@]2(Cc3ccccc3N(C3CC3)C2=O)[C@H](c2ccc(CO)cc2)N1Cc1ccccc1C(F)(F)F
composite z-score [1]: -0.27 (inactive) | composite z-score (XIP peptide (Xip251-270)): 0.926 | z-score [2]: -1.42 | z-score [3]: -2 (inactive) | z-score [4]: 0.0523 (inactive) | z-score [5]: 0.145 (inactive)

COC(=O)[C@H]1COC(c2ccc(OCCCO)cc2)=N1
composite z-score [1]: 0.239 (inactive) | composite z-score (XIP peptide (Xip251-270)): 0.871 | z-score [2]: -0.264 | z-score [3]: -3.56 (inactive) | z-score [4]: 0.101 (inactive) | z-score [5]: -0.388 (inactive)

CCCCCCc1nc(CCCc2cc3c(c(CCCCCC)n2)[Si](C(C)C)(C(C)C)O[C@H]3c2ccccc2)cc2c1[Si](C(C)C)(C(C)C)O[C@H]2c1ccccc1
composite z-score [1]: 0.285 (inactive) | composite z-score (XIP peptide (Xip251-270)): -0.307 | z-score [2]: -0.607 | z-score [3]: -2.79 (inactive) | z-score [4]: -0.0972 (inactive) | z-score [5]: -0.202 (inactive)

COc1ccc([Si](C)(C)[C@@H]2[C@@H](CC(=O)N3CCC[C@H]3CO)O[C@]3(C(=O)N(Cc4cccc(N5CCC5=O)c4)c4ccccc43)[C@H]2C)cc1
composite z-score [1]: 1.07 (inactive) | composite z-score (XIP peptide (Xip251-270)): 0.824 | z-score [2]: -0.744 | z-score [3]: -2.64 (inactive) | z-score [4]: -0.532 (inactive) | z-score [5]: 0.535 (inactive)

[N-]=[N+]=NCc1ccccc1C[C@]1(C(=O)NCc2ccccc2)N=C(c2ccc(OCCCO)cc2)O[C@H]1c1ccccc1N=[N+]=[N-]
composite z-score [1]: -0.649 (inactive) | composite z-score (XIP peptide (Xip251-270)): 0.344 | z-score [2]: -2.52 | z-score [3]: 0.378 (inactive) | z-score [4]: -0.278 (inactive) | z-score [5]: -0.2 (inactive)

COCCOC(=O)N1C(=O)[C@@]2(c3ccccc31)[C@H](C(N)=O)[C@H]1C(=O)O[C@H](c3ccccc3)[C@H](c3ccccc3)N1[C@@H]2c1ccccc1OCCO
composite z-score [1]: 3 (inactive) | composite z-score (XIP peptide (Xip251-270)): 0.801 | z-score [2]: -0.418 | z-score [3]: -4.4 (inactive) | z-score [4]: 0.228 (inactive) | z-score [5]: 0.42 (inactive)

COCCOC(=O)N1C(=O)[C@@]2(c3cc(C#CC4(O)CCCCCC4)ccc31)[C@H](C(=O)N1CCN(c3ncccn3)CC1)[C@H]1C(=O)O[C@H](c3ccccc3)[C@H](c3ccccc3)N1[C@@H]2c1ccc(OCCO)cc1
composite z-score [1]: -0.128 (inactive) | composite z-score (XIP peptide (Xip251-270)): 0.835 | z-score [2]: -2.34 | z-score [3]: 0.821 (inactive) | z-score [4]: 0.124 (inactive) | z-score [5]: 0.204 (inactive)

CC(C)NC(=O)[C@@H]1c2ccccc2C(=O)N(CC23CC4CC(CC(C4)C2)C3)[C@H]1c1ccc(CO)cc1
composite z-score [1]: 0.166 (inactive) | composite z-score (XIP peptide (Xip251-270)): 0.661 | z-score [2]: -1.84 | z-score [3]: -4.68 (inactive) | z-score [4]: -0.111 (inactive) | z-score [5]: -0.0146 (inactive)

CN1C(=O)C2C(C1=O)C1C=C(CCCO)C2C(c2ccc(CN3CCCC3)cc2)N1C (centres undefined)
composite z-score [1]: 0.413 (inactive) | composite z-score (XIP peptide (Xip251-270)): -0.598 | z-score [2]: -1.27 | z-score [3]: -7.16 (inactive) | z-score [4]: -0.0348 (inactive) | z-score [5]: 0.185 (inactive)

CCOC(=O)C1=CC[C@H]2C(=O)N(CC)C(=O)[C@@H]12
composite z-score [1]: 0.223 (inactive) | composite z-score (XIP peptide (Xip251-270)): 0.343 | z-score [2]: -0.239 | z-score [3]: -2.15 (inactive) | z-score [4]: 0.379 (inactive) | z-score [5]: -0.0238 (inactive)

O=C1C2C=CC(C(O)c3ccc([N+](=O)[O-])cc3)N(Nc3ccc([N+](=O)[O-])cc3)C2C(=O)N1c1ccccc1 (centres undefined)
composite z-score [1]: 1.39 (inactive) | composite z-score (XIP peptide (Xip251-270)): 0.813 | z-score [2]: -0.498 | z-score [3]: -4.02 (inactive) | z-score [4]: 0.822 (inactive) | z-score [5]: -0.512 (inactive)

CC(C)C[C@@H]1NC(=O)[C@H]2C[C@@H](C(=O)NCCCCCCN(C)C)[C@@H](c3cccc(OCCO)c3)N2C1=O
composite z-score [1]: 2.09 (inactive) | composite z-score (XIP peptide (Xip251-270)): 0.905 | z-score [2]: 0.063 | z-score [3]: -4 (inactive) | z-score [4]: -0.111 (inactive) | z-score [5]: 0.186 (inactive)

COC(=O)[C@@]1(Cc2ccc(OC)cc2)[C@H]2c3cc(C(=O)N4CCCC4)n(Cc4cc(F)c(F)c(F)c4)c3C[C@H]2CN1C(=O)c1ccccc1
composite z-score [1]: 0.902 (inactive) | composite z-score (XIP peptide (Xip251-270)): 0.604 | z-score [2]: -1.56 | z-score [3]: -2.27 (inactive) | z-score [4]: -0.345 (inactive) | z-score [5]: -0.868 (inactive)

COC(=O)c1c(CC[C@@H](CO)NC(=O)N[C@H](Cc2ccccc2)Cn2cc(-c3ccccc3N)nn2)oc(C(C)=O)c1C(=O)OC
composite z-score [1]: 0.0074 (inactive) | composite z-score (XIP peptide (Xip251-270)): 0.0678 | z-score [2]: -1.29 | z-score [3]: -5.26 (inactive) | z-score [4]: -0.125 (inactive) | z-score [5]: 0.189 (inactive)

Cn1cccc1C(O)C1C=CC2C(=O)NC(=O)C2N1Nc1ccccn1 (centres undefined)
composite z-score [1]: -0.262 (inactive) | composite z-score (XIP peptide (Xip251-270)): 0.916 | z-score [2]: -0.119 | z-score [3]: -5.35 (inactive) | z-score [4]: 0.242 (inactive) | z-score [5]: -0.431 (inactive)

Cc1ccc(F)cc1S(=O)(=O)N[C@@H]1CCN(Cc2ccc(CC(C)C)cc2)C1
composite z-score [1]: -0.112 (inactive) | composite z-score (XIP peptide (Xip251-270)): -0.583 | z-score [2]: -1.66 | z-score [3]: -4.52 (inactive) | z-score [4]: -0.496 (inactive) | z-score [5]: -0.724 (inactive)

COCC1=C2[C@@H](CCc3ccccc3)OB(O)C[C@@H]2n2c(=O)n(-c3ccccc3)c(=O)n2C1
composite z-score [1]: -0.0712 (inactive) | composite z-score (XIP peptide (Xip251-270)): 0.835 | z-score [2]: 1.25 | z-score [3]: -4.79 (inactive) | z-score [4]: 0.0264 (inactive) | z-score [5]: -0.295 (inactive)

CCOC(=O)C[C@H]1[C@H](OC(=O)c2cc3ccccc3oc2=O)[C@@H](NC(=O)c2ccc3ccccc3n2)c2cc(OCCCO)ccc2N1C(=O)c1ccccc1
composite z-score [1]: 0.26 (inactive) | composite z-score (XIP peptide (Xip251-270)): -0.224 | z-score [2]: -2.07 | z-score [3]: -0.763 (inactive) | z-score [4]: 0.22 (inactive) | z-score [5]: 0.249 (inactive)

COCCOC(=O)N1C(=O)[C@@]2(c3cc(C#CC4(O)CCCCCC4)ccc31)[C@H](c1ccc(OCCO)cc1)N1[C@H](c3ccccc3)[C@H](c3ccccc3)OC(=O)[C@H]1[C@@H]2C(=O)NC[C@H](O)c1ccccc1
composite z-score [1]: 0.437 (inactive) | composite z-score (XIP peptide (Xip251-270)): 0.723 | z-score [2]: -2.27 | z-score [3]: 2.7 (inactive) | z-score [4]: 0.0412 (inactive) | z-score [5]: 0.0764 (inactive)

N#Cc1ccc(NN2C(C(O)c3cc(C(F)(F)F)cc(C(F)(F)F)c3)C=CC3C(=O)N(c4ccccc4)C(=O)C32)cc1 (centres undefined)
composite z-score [1]: 1.67 (inactive) | composite z-score (XIP peptide (Xip251-270)): 0.479 | z-score [2]: -0.496 | z-score [3]: -1.5 (inactive) | z-score [4]: 0.245 (inactive) | z-score [5]: -0.0521 (inactive)
